Compound activity deposited in PubChem by National Center for Advancing Translational Sciences (NCATS).
Cruzain Triton: blocks cruzain activity in presence of Triton detergent. Potency, µM, usual class: inhibitors. actives 0.43% (n = 200,000). AID 1478. purified cruzain, Z-FR-AMC fluorescence, 0.01% Triton. P25779; also: nearly all actives have a fitted effect of over 40% in size
Target sequence (P25779 123-467 limits assumed): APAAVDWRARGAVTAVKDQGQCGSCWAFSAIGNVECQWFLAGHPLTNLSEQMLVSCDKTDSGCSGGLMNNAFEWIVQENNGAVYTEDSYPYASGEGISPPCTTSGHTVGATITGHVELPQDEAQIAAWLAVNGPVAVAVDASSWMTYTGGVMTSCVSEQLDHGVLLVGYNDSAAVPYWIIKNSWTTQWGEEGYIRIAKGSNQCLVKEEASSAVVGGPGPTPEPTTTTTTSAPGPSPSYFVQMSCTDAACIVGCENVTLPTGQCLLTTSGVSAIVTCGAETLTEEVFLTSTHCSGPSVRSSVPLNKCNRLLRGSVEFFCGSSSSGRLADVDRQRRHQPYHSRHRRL
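Cruzain (1.5 nM) preincubated 15 min at RT with compound in 100 mM sodium acetate pH 5.5, 5 mM DTT, 0.01% Triton X-100. Reaction started with 2 uM Z-FR-AMC; AMC fluorescence (ex 360/em 450 nm) change over 60 s gave rate.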
Cruzain noTriton: inhibitors of Trypanosoma cruzi cruzain without detergent. Potency, µM, most hits filed as inhibitors. actives 2.3% (n = 200,000). P25779. AID 1476. purified cruzain, Z-FR-AMC fluorescence, no detergent; also: nearly all actives have a fitted effect of over 40% in size
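Detergent-free condition (0.00005% Triton X-100) in acetate buffer pH 5.5 with DTT. 1.5 nM enzyme and compound were pre-mixed 15 min, then 2 uM Z-FR-AMC substrate added; reaction progress from fluorescence change between first and third reads (60 s).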
Large screens that a line does not name were inactive. Compounds with a hit are over-represented: about 2.4% of the library has one in this group of screens. Calls follow the shape of the dose curve; as a rule, active = well fitted curve in the direction sought with a large enough effect; inconclusive = small, poorly fitted or top-dose-only effect, or another doubt; inactive = no such curve, though single readings can be large; an effect the other way counts as inactive or inconclusive.

CC(=O)N1CCN(C(=S)c2ccc(N(C)C)cc2)CC1	none
Cc1ccccc1-c1nccc(-n2ccnc2)n1	none
CCCCCCNC(=O)c1c(O)c2ccccc2[nH]c1=O	Cruzain noTriton 25µM
CC(=O)[C@@H]1[C@@H]2C(=O)N(C3CCCCC3)C(=O)[C@@H]2C2c3ccccc3C=CN21 (some centres not stated)	none
O=C(NC(=S)Nc1ccccc1N1CCOCC1)c1ccc(-c2cccc(Cl)c2)o1	Cruzain noTriton inconclusive
O=C(Cn1c(=O)nc(-c2ccccc2F)c2cc(Cl)ccc21)N1CCN(c2ccccc2F)CC1	none
Cc1ccc(C2CC(=O)N3CN(Cc4ccco4)CSC3=C2C#N)cc1 (configuration not stated)	none
CC(C)c1ccc(C2CC(=O)N3CN(C)CSC3=C2C#N)cc1 (configuration not stated)	none
CCc1ccc(C2=C/C(=C/c3cccnc3)C(=O)O2)cc1	none
CCOc1ccc(-n2c(=O)cc(N3CCN(c4ccccc4)CC3)[nH]c2=O)cc1	Cruzain noTriton 2µM
CCc1nnc(/N=C/c2c(O)n(-c3ccc(Cl)cn3)c(=O)c3ccccc23)s1	Cruzain noTriton inconclusive
CC1=C(C(=O)c2ccccc2)C(c2cn(-c3ccccc3)nc2-c2ccc(Cl)cc2)NC(=S)N1 (configuration not stated)	Cruzain noTriton 10µM
COc1ccc(S(=O)(=O)N2Cc3ccccc3CC2C(=O)Nc2ccc3c(c2)OCO3)cc1 (configuration not stated)	Cruzain noTriton 25µM
CCOC(=O)c1ccc(NC(=O)Cn2cnc3sc(C(=O)OCC)c(C)c3c2=O)cc1	none
N#Cc1c(NCCN)nc(-c2ccco2)c2c1CCCC2	Cruzain noTriton 25µM
CCCCC[C@H](O)/C=C/[C@@H]1[C@H]2C/C(=C/CCCC(=O)O)C[C@H]2C[C@H]1O	none
O=C1/C(=C/c2c[nH]c3ccccc23)CCC/C1=C\c1c[nH]c2ccccc12	Cruzain noTriton 25µM
COc1cc(NC(=O)c2ccc(C)c(Cl)c2)ccc1NC(=O)c1cc2ccccc2o1	none
Cc1cccc(N2CCN(C(=O)c3ccc4nc(-c5ccco5)c(-c5ccco5)nc4c3)CC2C)c1 (configuration not stated)	none
CC1=C(C(N)=O)C(c2ccc(F)cc2)n2nc(-c3ccc(N(C)C)cc3)nc2N1 (configuration not stated)	none
CCCCCCC(=O)Nc1c(O)c2ccccc2[nH]c1=O	Cruzain noTriton inconclusive
COC(=O)c1c(NC(=O)CSc2ncnc3c2cnn3-c2ccccc2Cl)sc2c1CCCC2	Cruzain noTriton 3.16µM
COc1ccc(NC(=O)CSc2nnc(-c3ccncc3)n2-c2ccccc2)cc1	none
Cc1ccc(Cl)cc1N1CCN(C(=O)CCn2c(=O)c3cccn3c3cccnc32)CC1	none
COc1ccccc1Oc1ccc2c(c1)C(=O)N(c1ccc(O)cc1)C2=O	Cruzain noTriton 20µM
Cc1ccc(NC(=O)CC2Nc3ccccc3NC2=O)cc1C (configuration not stated)	none
Cc1[nH]n(-c2ccc(S(=O)(=O)O)cc2)c(=O)c1N=Nc1ccccc1	none
O=C(CNC(=O)c1ccccc1)OC(C(=O)c1ccccc1)c1ccccc1 (configuration not stated)	Cruzain Triton 6.3µM, Cruzain noTriton 4µM
O=c1oc2ccccc2cc1-c1csc(Cc2nc(-c3ccc(Cl)cc3)cs2)n1	Cruzain noTriton 10µM
CC1=NN(c2nc(-c3ccccc3)cs2)C(=O)C1	none
CC(CNC(=O)C(C)(C)C)NC(=O)C(C)(C)C (configuration not stated)	Cruzain noTriton 5µM
Cc1ccc2c(CC(=O)Nc3ccc(S(=O)(=O)N4CCCC(C)C4)cc3)coc2c1 (configuration not stated)	Cruzain noTriton inconclusive
COc1ccc(-c2csc3nc(-c4cccnc4)nc(Cl)c23)cc1OC	Cruzain Triton 12.6µM
COC(=O)c1cccc(-n2nnnc2SCC(=O)Nc2nc3c(s2)CCCC3)c1	Cruzain noTriton inconclusive
C(#Cc1ccccc1)C[N+]1(CC#Cc2ccccc2)CCCC1	none
Cc1ccc(CNC(=O)c2c(C)oc3ncnc(N4CCOCC4)c23)cc1	none
Cc1cccc(Oc2coc3cc(OC(=O)c4cc5ccccc5oc4=O)ccc3c2=O)c1	Cruzain noTriton 5µM
O=C(CSc1nc2ccccc2o1)Nc1nc(-c2ccccc2)cs1	Cruzain noTriton inconclusive
C=CCNc1sc(C(=O)c2ccc(Br)s2)c(N)c1C#N	Cruzain noTriton 16µM
COc1cc(/C=C2\SC(=S)N(Nc3ccccc3)C2=O)cc(OC)c1OC	none
O=C(N/N=C\c1ccc(-c2ccccc2[N+](=O)[O-])o1)C1COc2ccccc2O1 (configuration not stated)	Cruzain noTriton inconclusive
COc1ccc(CN2C(=O)Cc3c2nc(N)c2c(N)nc(N4CCCCC4)c(C#N)c32)cc1	Cruzain noTriton 6.31µM
CCCOC(=O)c1ccc(NC(=O)Cc2csc(C)n2)cc1	none
COc1ccccc1NS(=O)(=O)c1ccc(C)c(NC(=O)c2ccc(S(=O)(=O)N3CCCCCC3)cc2)c1	Cruzain noTriton 32µM
Cc1cccc(C2(c3cccc(C)c3)OC(=O)c3ccccc32)c1	none
Cc1c(Cc2ccccc2)sc(/N=C/c2c(O)ccc3ccccc23)c1C(N)=O	none
CCOc1ccc(NC(=O)/C=C/c2ccc(OC)cc2)c([N+](=O)[O-])c1	Cruzain Triton 14.1µM, Cruzain noTriton 3.98µM
O=C(Nc1nnc(C2CC2)o1)c1ccc(S(=O)(=O)N2CCCc3ccccc32)cc1	none
COc1ccc2cc3cc(C(=O)NCc4ccccn4)oc3nc2c1	Cruzain Triton 32µM, Cruzain noTriton inconclusive
N#Cc1ccc(C(=O)Nc2cc(S(=O)(=O)N3CCCC3)ccc2OCC(F)(F)F)cc1	none
C=CCSc1nnc(CSc2nc3sc4c(c3c(=O)[nH]2)CCCC4)n1-c1ccccc1	none
Cc1cccc(NC(=O)Cn2nnc(C(=O)Nc3ccc(F)c(Cl)c3)c2N)c1	Cruzain noTriton 25µM
COc1ccc(C(=O)OC(C(=O)c2ccccc2)c2ccccc2)cc1 (configuration not stated)	none
O=C(Nc1cccc2ccccc12)NC1CCCc2ccccc21 (configuration not stated)	Cruzain noTriton 13µM
CCOc1ccccc1N1Cc2cc(C)c(C)cc2C1	Cruzain noTriton 25.1µM
COc1ccc(C(=O)c2c(N)c(C(=O)Nc3cccc(OC)c3)c3ccccn23)cc1	none
Nc1nc2sc3c(c2c(=O)s1)CCCC3	none
Cc1occc1C(=O)N=Nc1c(O)n(C)c2ccccc12	none
COC(=O)CSc1nc(N)c(C#N)c(-c2ccco2)c1C#N	none
Cc1ccc(OCCCCn2c(CCNC(=O)C(C)(C)C)nc3ccccc32)cc1	Cruzain noTriton inconclusive
CCOCc1ccccc1Nc1ncnc2onc(-c3ccc(Cl)cc3)c12	none
Cc1cc(C)cc(C(=O)Nc2c(C(=O)Nc3ccccc3F)oc3ccccc23)c1	none
CCN=C(N)CSS(=O)(=O)O	none
Cc1ccc(C)c(NC(=O)C(Sc2nc3ccccc3c(=O)n2CC(C)C)c2ccccc2)c1 (configuration not stated)	Cruzain noTriton 20µM
Cc1cc(C)cc(N(CC(=O)NCc2ccccc2Cl)S(=O)(=O)c2c(C)noc2C)c1	none
CCc1ccc(Cn2nnc(C(=O)Nc3ccc(OC)cc3OC)c2N)cc1	Cruzain noTriton 25µM
CCC(=O)N1CCCc2cc(S(=O)(=O)N3CCC(C(=O)NCc4ccc(F)cc4)CC3)ccc21	none
